Activity calls are given as the source filed them.
Experiments:
[1] = binders of probe aFSTL3 on microarray, primary screen, stem cell growth factor project, biochemical, small-molecule microarray, fluorescence 635/667 (AID 1064); conditions: higher = more signal;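 further: measures binding of the biotinylated anti-FSTL3 antibody to printed compounds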
[2] = binders from COS7 lysate, DM2A8 probe, primary screen, torsin A project, cell lysate, small-molecule microarray, fluorescence 635/667 (AID 1065); conditions: higher = more signal, COS7 lysate expressing mutant human TOR1A
[3] = binders of probe aFGF2 on microarray, primary screen, stem cell growth factor project, biochemical, small-molecule microarray, fluorescence 635/667 (AID 1067); conditions: higher = more signal;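 further: measures binding of biotinylated aFGF2 protein to printed compounds on slides; z-score merges feature fluorescence and signal-to-noise across triplicate slides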
[4] = binders of probe aFGF10 on microarray, primary screen, stem cell growth factor project, biochemical, small-molecule microarray, fluorescence 635/667 (AID 1071); conditions: higher = more signal;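 further: score merges 667 nm spot intensity and signal to noise from triplicate slides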
[5] = biological target: Neurogenic locus notch homolog protein 2 (Homo sapiens) (UniProt Q04721); experiment: Notch2 binders on small-molecule microarrays, primary screen, biochemical, small-molecule microarray, 635 nm fluorescence, stem cell growth factors (AID 1073); conditions: Notch2 binding, higher = more signal
Sequence of Neurogenic locus notch homolog protein 2 (Homo sapiens) (Q04721 whole entry, looked up, canonical isoform): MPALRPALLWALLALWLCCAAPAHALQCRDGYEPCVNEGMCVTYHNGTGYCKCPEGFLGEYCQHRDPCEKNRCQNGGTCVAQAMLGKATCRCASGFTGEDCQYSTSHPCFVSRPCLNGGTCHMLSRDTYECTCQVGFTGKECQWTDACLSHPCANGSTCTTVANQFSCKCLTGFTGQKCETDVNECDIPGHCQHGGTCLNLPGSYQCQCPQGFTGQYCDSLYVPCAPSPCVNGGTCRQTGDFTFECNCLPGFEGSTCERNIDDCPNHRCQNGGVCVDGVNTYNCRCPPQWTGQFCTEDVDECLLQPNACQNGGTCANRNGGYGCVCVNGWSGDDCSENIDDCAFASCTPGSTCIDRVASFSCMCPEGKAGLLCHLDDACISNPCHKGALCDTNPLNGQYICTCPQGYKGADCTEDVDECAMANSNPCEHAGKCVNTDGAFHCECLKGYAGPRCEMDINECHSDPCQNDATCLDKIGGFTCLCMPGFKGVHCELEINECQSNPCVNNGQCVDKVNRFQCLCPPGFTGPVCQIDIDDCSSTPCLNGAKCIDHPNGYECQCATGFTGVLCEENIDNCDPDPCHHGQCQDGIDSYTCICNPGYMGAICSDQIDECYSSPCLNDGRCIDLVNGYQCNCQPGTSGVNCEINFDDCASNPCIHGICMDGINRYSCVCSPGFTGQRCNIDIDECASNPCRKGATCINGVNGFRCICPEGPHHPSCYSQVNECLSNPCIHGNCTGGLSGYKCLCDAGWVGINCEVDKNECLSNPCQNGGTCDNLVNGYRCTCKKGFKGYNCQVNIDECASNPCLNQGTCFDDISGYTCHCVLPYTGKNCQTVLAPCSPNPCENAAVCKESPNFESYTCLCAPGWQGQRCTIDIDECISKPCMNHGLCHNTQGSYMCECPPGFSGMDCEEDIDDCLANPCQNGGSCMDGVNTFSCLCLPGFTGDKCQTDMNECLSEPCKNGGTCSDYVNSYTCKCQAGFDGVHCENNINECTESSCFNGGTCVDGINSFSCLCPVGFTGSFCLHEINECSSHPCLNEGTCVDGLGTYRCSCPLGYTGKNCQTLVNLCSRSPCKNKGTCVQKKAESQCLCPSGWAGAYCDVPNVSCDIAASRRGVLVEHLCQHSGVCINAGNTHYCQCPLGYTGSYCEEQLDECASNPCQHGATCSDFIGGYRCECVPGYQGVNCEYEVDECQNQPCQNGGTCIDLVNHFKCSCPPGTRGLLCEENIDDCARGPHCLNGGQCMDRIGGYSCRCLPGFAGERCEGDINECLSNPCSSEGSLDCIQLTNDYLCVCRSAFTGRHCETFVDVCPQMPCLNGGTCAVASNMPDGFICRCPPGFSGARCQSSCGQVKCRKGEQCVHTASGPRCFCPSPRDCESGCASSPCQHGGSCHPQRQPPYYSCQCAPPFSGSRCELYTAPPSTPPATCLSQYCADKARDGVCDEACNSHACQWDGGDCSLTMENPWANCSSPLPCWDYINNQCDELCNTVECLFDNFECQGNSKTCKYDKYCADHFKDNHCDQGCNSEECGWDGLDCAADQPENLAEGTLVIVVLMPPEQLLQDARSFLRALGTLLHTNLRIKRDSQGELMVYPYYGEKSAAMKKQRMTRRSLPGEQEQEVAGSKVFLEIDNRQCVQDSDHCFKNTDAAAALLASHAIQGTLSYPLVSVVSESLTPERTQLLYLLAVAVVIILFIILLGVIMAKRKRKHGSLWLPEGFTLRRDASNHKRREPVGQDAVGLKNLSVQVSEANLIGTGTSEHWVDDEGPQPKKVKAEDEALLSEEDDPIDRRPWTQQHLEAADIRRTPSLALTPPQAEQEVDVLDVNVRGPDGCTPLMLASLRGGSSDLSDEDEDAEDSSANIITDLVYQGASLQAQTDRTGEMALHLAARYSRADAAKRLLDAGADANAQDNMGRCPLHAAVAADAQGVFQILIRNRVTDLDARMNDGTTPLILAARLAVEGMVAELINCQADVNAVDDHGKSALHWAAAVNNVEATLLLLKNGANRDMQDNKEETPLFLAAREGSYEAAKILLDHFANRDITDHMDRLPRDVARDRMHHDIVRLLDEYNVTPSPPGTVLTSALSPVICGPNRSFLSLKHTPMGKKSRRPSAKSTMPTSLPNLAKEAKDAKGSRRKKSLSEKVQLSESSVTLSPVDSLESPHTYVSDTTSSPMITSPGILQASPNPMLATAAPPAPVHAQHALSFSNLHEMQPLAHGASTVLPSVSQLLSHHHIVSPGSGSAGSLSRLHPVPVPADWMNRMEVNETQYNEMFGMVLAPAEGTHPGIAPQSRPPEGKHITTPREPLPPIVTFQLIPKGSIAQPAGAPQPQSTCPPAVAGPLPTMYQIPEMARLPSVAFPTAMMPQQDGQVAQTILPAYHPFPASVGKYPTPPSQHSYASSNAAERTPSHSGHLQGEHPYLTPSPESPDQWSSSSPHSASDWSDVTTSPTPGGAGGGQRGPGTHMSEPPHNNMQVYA

[6] = biological target: Pro-neuregulin-1, membrane-bound isoform (Homo sapiens) (UniProt Q02297); experiment: NRG1 binders on small-molecule microarrays, primary screen, psychiatric disease protein project, biochemical, small-molecule microarray, fluorescence 635/667 (AID 1075); conditions: NRG1 binding, 635 nm fluorescence, higher = more signal;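 further: score combines 667 nm spot fluorescence with signal to noise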
Sequence of Pro-neuregulin-1, membrane-bound isoform (Homo sapiens) (Q02297 whole entry, looked up, the tested form may be a part, canonical isoform): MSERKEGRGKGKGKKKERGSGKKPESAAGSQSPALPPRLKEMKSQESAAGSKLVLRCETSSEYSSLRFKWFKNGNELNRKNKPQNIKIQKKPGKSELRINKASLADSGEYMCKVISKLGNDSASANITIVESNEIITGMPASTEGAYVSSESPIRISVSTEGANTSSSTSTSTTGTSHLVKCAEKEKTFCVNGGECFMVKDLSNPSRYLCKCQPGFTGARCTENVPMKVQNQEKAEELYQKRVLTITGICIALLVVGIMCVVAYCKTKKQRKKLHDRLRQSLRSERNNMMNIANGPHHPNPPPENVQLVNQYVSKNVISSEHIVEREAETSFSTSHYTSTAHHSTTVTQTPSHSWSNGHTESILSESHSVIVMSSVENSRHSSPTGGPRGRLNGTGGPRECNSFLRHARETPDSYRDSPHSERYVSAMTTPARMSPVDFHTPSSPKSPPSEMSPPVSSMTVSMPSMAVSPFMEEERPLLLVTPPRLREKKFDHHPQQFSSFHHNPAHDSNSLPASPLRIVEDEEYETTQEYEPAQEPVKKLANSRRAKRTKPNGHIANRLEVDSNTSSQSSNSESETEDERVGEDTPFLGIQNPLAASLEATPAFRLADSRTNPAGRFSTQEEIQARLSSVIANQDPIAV

[7] = system: Neuregulin-1 EGF-like domain; experiment: binders of neuregulin-1 EGF-like domain, primary screen, biochemical, small-molecule microarray, 635 nm fluorescence (AID 1081); conditions: small-molecule microarray binding, higher = more signal;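 further: binding of the protein to compounds printed on small-molecule microarray slides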
[8] = FRG1 promoter luciferase signal modulators, primary screen, FRG1 inhibition for FSHD, cell-based, C2C12 myotubes, firefly/Renilla luciferase, luminescence (AID 1084); conditions: higher = more signal, called active from +8 up or from −8 down
[9] = binders of probe aFST on microarray, primary screen, stem cell growth factor project, biochemical, small-molecule microarray, fluorescence 635/667 (AID 1086); conditions: higher = more signal;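 further: score merges 667 nm fluorescence with signal-to-noise of each printed compound spot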
[10] = binders of probe aHhip on microarray, primary screen, stem cell growth factor project, biochemical, small-molecule microarray, fluorescence 635/667 (AID 1087); conditions: higher = more signal;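 further: score merges spot fluorescence at 667nm with spot signal to noise ratio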
[11] = system: PRMT1 (protein arginine N-methyltransferase 1); experiment: PRMT1 binders on small-molecule microarrays, primary screen, biochemical, small-molecule microarray, 635 nm fluorescence (AID 1088); conditions: small-molecule microarray binding, higher = more signal;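 further: binding of Prmt1 protein to compounds spotted on small-molecule microarray slides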
[12] = yeast growth modulation, basal conditions, primary screen, YJM789 clinical isolate, OD600, 24 h (AID 1089);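 further: growth of clinical yeast isolate S. cerevisiae YJM 789 seeded 1000 cells per well; test concentration not given here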; conditions: S. cerevisiae YJM789 growth, higher = more signal, called active from +8 up or from −8 down
[13] = fission yeast growth modulation, primary screen, strain 972, OD600, 24 h, no modulator (AID 1090);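 further: basal condition with compound alone and no growth modifier present; test concentration not given here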; conditions: S. pombe 972 growth, higher = more signal, called active from +8 up or from −8 down
[14] = S. cerevisiae growth modulation with rapamycin, primary screen, strain BY4716, OD600, 96 h (AID 1091); conditions: higher = more signal, called active from +8 up or from −8 down; further: test concentration not given here
[15] = biological target: Torsin-1A-interacting protein 2 (Homo sapiens) (UniProt Q8NFQ8); experiment: LULL1 binders on small-molecule microarray, primary screen, cell lysate, human LULL1 lysate, 635/667 nm fluorescence (AID 1092); conditions: hLULL1 lysate binding, 635 nm fluorescence, higher = more signal;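 further: probe is lysate of COS7 cells overexpressing human LULL1; score merges per-feature 667 nm fluorescence with signal-to-noise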
Sequence of Torsin-1A-interacting protein 2 (Homo sapiens) (Q8NFQ8 whole entry, looked up): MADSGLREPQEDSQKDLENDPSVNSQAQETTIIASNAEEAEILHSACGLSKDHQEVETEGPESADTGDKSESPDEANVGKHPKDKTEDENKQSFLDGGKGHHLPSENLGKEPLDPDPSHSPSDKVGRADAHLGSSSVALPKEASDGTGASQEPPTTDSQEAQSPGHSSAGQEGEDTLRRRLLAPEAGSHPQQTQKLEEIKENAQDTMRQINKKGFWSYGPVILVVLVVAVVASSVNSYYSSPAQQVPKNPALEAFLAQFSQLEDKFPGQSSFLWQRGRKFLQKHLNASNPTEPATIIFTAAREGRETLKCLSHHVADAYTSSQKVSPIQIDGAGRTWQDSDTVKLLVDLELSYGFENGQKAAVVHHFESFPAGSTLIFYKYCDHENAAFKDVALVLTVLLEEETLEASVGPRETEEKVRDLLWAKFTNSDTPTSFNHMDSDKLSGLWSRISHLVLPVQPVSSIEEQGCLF

[16] = E. coli growth modulation, two-sided OD650, primary screen, E. coli filamentation project, strain DRC41, 24 h (AID 1093); conditions: OD650, 24 h, higher = more signal, called active from +8 up or from −8 down;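 further: MC1000 strain lacking acrAB efflux and sulA so SOS filamentation is blocked; test concentration not given here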
[17] = small-molecule microarray binders of probe aLefty2, primary screen, biochemical, biotinylated probe, 635/667 nm fluorescence (AID 1094); conditions: higher = more signal;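 further: score merges spot fluorescence near 667 nm with spot signal-to-noise ratio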
[18] = system: Noggin (protein binding on small-molecule microarray); experiment: Noggin binders on small-molecule microarray, primary screen, biochemical, 635/667 nm fluorescence (AID 1095); conditions: 635 nm fluorescence, higher = more signal;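 further: score merges 667 nm feature fluorescence with signal to noise over triplicate slides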
[19] = biological target: Neurogenic locus notch homolog protein 3 (Homo sapiens) (UniProt Q9UM47); experiment: NOTCH3 binders on small-molecule microarray, primary screen, biochemical, 635/667 nm fluorescence (AID 1096); conditions: NOTCH3 binding, 635 nm fluorescence, higher = more signal
[20] = small-molecule microarray binders of probe aEGFR, primary screen, biochemical, biotinylated probe, 635/667 nm fluorescence (AID 1097); conditions: higher = more signal;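 further: probe is a biotinylated anti-EGFR antibody binding compounds printed on slides; score combines fluorescence near 667 nm and signal to noise of each spot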

SMILES	composite z-score [1]	composite z-score [2]	composite z-score [3]	composite z-score [4]	composite z-score [5]	composite z-score [6]	composite z-score [7]	z-score [8]	composite z-score [9]	composite z-score [10]	composite z-score [11]	z-score [12]	z-score [13]	z-score [14]	composite z-score [15]	z-score [16]	composite z-score [17]	composite z-score [18]	composite z-score [19]	composite z-score [20]
CC(C)(C)OC(=O)CC[C@]1(C(=O)N2CCOCC2)N=C(c2ccc(OCCCO)cc2)O[C@H]1c1ccccc1N=[N+]=[N-]	0.594	0.838	0.0376	0.402	1.48	1.63	1.28	1.71 (inactive)	1.06	0.0515	1.28	-0.54 (inactive)	-0.496 (inactive)	-0.531 (inactive)	3.25	1.57 (inactive)	0.124	0.356	0.671	0.0552
CC1CC/C=C\[C@H]2OC34C=CCN(C(C)(C)C)C(=O)[C@H]3N(CCO)C(=O)[C@@H]4C2C(=O)O1 (stereo not given in full)	-0.133	0.0564	-0.217	-0.749	-1.56	-1.02	0.784	0.0503 (inactive)	-0.529	-0.0645	1.06	-1.33 (inactive)	-0.905 (inactive)	-0.471 (inactive)	2.92	1.45 (inactive)	-0.0589	0.112	-0.916	-0.312
O=C1c2ccccc2[C@](Cc2ccccc2I)(C(=O)NCCN2CCOCC2)[C@H](c2ccc(CO)cc2)N1C1CCCCC1	0.446	0.473	-0.0181	0.352	1.39	0.738	1.22	-4.42 (inactive)	1.19	0.259	1.43	-0.139 (inactive)	-0.156 (inactive)	0.216 (inactive)	1.53	1.09 (inactive)	0.227	1.12	1.06	0.521
O=C(NCCO)C1=C[C@H](Oc2ccccc2I)[C@@H](O)[C@H](N(Cc2ccco2)C(=O)Cc2ccccc2)C1	0.0391	0.208	-0.112	0.236	0.299	-0.352	-0.473	0.157 (inactive)	-0.0165	0.12	-0.0355	0.528 (inactive)	0.0689 (inactive)	0.279 (inactive)	-0.298	-0.546 (inactive)	-0.0279	0.535	0.271	-0.0767
C=C[C@H](CO)NS(=O)(=O)c1ccc(Br)cc1	-0.42	0.213	-0.116	0.243	0.315	0.456	0.827	0.297 (inactive)	0.447	0.257	-0.0224	0.198 (inactive)	-1.53 (inactive)	-0.135 (inactive)	0.676	1.29 (inactive)	0.0467	0.19	-0.342	-0.0302
O=C1c2ccccc2[C@](Cc2ccccc2I)(C(=O)NCCN2CCOCC2)[C@H](c2ccc(CO)cc2)N1Cc1ccccc1Cl	0.118	0.469	0.07	0.915	1.13	1.24	1.29	-1.96 (inactive)	0.511	0.0274	1.55	-0.747 (inactive)	-0.0063 (inactive)	-1.04 (inactive)	2.45	-0.116 (inactive)	0.225	0.72	1.12	0.0523
C=CCOC(=O)[C@H]1[C@@H]2C(=O)O[C@@H](c3ccccc3)[C@@H](c3ccccc3)N2[C@@H](c2ccc(OCCOC(=O)[C@H]3C[C@H]4C(=O)N[C@@H](CCCCNC(C)=O)C(=O)N4[C@H]3c3ccc(O)cc3)cc2)[C@]12C(=O)Nc1ccc(I)cc12	-0.37	0.517	0.0126	0.169	0.791	0.349	1.14	0.136 (inactive)	1.3	0.312	1.57	1.12 (inactive)	-2.33 (inactive)	1.75 (inactive)	1.81	-2.07 (inactive)	-0.0566	1.5	1.07	-0.0088
CN(C)CCCCCCNC(=O)[C@H]1C[C@H]2C(=O)N3CCC[C@H]3C(=O)N2[C@H]1c1ccc(O)cc1	-0.0698	1.93	0.0082	1.16	0.863	0.854	1.49	3.92 (inactive)	0.2	0.151	1.53	-0.389 (inactive)	-1.4 (inactive)	0.24 (inactive)	2.9	1.95 (inactive)	0.172	1.74	1.07	0.475
NCCCCCCNC(=O)[C@@H]1C[C@@H]2C(=O)NCC(=O)N2[C@@H]1c1ccc(O)cc1	-0.175	0.853	-0.14	0.177	0.571	1.32	1.41	1.03 (inactive)	0.703	-0.207	1.56	0.0703 (inactive)	0.467 (inactive)	-0.129 (inactive)	1.01	1.1 (inactive)	-0.0324	1.58	1.07	-0.0409
COCCCNC(=O)[C@]1(CCC(=O)OC(C)(C)C)N=C(c2ccc(OCCCO)cc2)O[C@@H]1c1ccccc1CN=[N+]=[N-]	0.175	1.19	0.042	1.27	0.96	0.732	1.41	4.82 (inactive)	0.728	0.107	1.54	0.15 (inactive)	0.556 (inactive)	-0.78 (inactive)	2.92	-0.613 (inactive)	0.0894	0.33	0.89	-0.0315
C[C@@]1([C@@H](NC(=O)c2ccc(-c3ccccc3)cc2)c2ccc(Cl)cc2)C[C@H]1C1CCCCC1	0.512	0.903	0.276	0.473	1.43	1.86	0.883	-0.203 (inactive)	0.893	0.133	0.497	0.823 (inactive)	-3.48 (inactive)	1.6 (inactive)	2.54	-0.586 (inactive)	0.101	0.118	0.73	0.302
COCCOC(=O)N1C(=O)[C@@]2(c3cc(C#CCC(C(=O)OC)C(=O)OC)ccc31)[C@H](c1ccccc1OCCO)N1[C@H](c3ccccc3)[C@H](c3ccccc3)OC(=O)[C@H]1[C@@H]2C(=O)N1CCN(c2ncccn2)CC1	-0.266	0.273	0.137	0.432	0.986	1.32	1.2	-0.796 (inactive)	0.74	0.03	1.54	2.01 (inactive)	2.65 (inactive)	7.01 (inactive)	3.09	0.998 (inactive)	-0.0557	1.28	1.08	0.032
COCCOC(=O)N1C(=O)[C@@]2(c3cc(C#CCCO)ccc31)[C@H](C(N)=O)[C@H]1C(=O)O[C@H](c3ccccc3)[C@H](c3ccccc3)N1[C@@H]2c1ccc(O)cc1	-0.025	-0.283	-0.0145	0.413	-0.242	0.298	0.171	0.663 (inactive)	-0.0464	-0.202	-0.101	0.0223 (inactive)	-0.0181 (inactive)	-0.535 (inactive)	0.877	-0.844 (inactive)	-0.159	-0.248	-0.589	-0.202
COCCCNC(=O)[C@@H]1c2ccccc2C(=O)N(Cc2ccccc2Cl)[C@H]1c1ccc(CO)cc1	0.189	-0.0402	-0.117	-0.247	0.161	0.379	1.48	-1.76 (inactive)	0.465	-0.0237	1.53	-0.103 (inactive)	-0.329 (inactive)	-0.59 (inactive)	2.26	2.55 (inactive)	-0.101	0.522	0.388	-0.13
CC#CC(=O)Oc1ccccc1C=CC(=O)OCC	-0.156	-0.0011	-0.0268	0.238	0.53	0.133	0.448	0.809 (inactive)	0.163	-0.125	0.779	-2.32 (inactive)	-15.4 (active)	-2.16 (inactive)	1.33	0.316 (inactive)	-0.0549	0.664	0.225	-0.0531
CN(C)CCCC[C@@H]1NC(=O)[C@H]2C[C@@H](C(=O)NCCCCCCN)[C@@H](c3ccc(O)cc3)N2C1=O	1.89	1.03	0.128	0.935	1.37	1.79	1.1	0.511 (inactive)	1.52	1.09	1.57	0.307 (inactive)	-0.235 (inactive)	-0.447 (inactive)	3.08	0.278 (inactive)	1.14	1.84	1.15	0.566
C=CC[C@]1(C(=O)NCCCOC)N=C(c2ccc(OCCCO)cc2)O[C@H]1c1ccccc1CN=[N+]=[N-]	1.07	0.717	-0.0981	0.807	1.49	1.3	1.08	0.373 (inactive)	0.952	0.335	1.13	-1.5 (inactive)	0.998 (inactive)	-1.71 (inactive)	3.15	-0.483 (inactive)	0.248	0.102	0.854	0.286
CN(C)C(=O)[C@]1(Cc2ccccc2N=[N+]=[N-])N=C(c2ccc(OCCCO)cc2)O[C@@H]1c1ccccc1N=[N+]=[N-]	0.0009	0.827	0.0155	0.183	1.47	1.01	1.26	-1.74 (inactive)	1.15	0.0373	1.55	-2.43 (inactive)	-2.73 (inactive)	4.05 (inactive)	3.2	0.799 (inactive)	0.191	0.923	1.07	-0.0111
